# Rows were chosen to be rich in hits. Some 2.8% of all compounds tested hit in one or more screens of this group.
# SENP8 block-1 – human SENP8 protease inhibitors, primary screen, biochemical, fluorescence, Nedd8 protein substrate, uHTS | Sentrin-specific protease 8 (Homo sapiens), Q96LD8 | recombinant SENP8 | inhibition, % at 20 µM | 360,000 compounds, 0.64% hits; in the data active = inhibition mostly above about 40%, no sharp cut-off; inactive = mostly below about 27%
# SENP8 block-2 – SENP8 protease inhibitors, primary screen, biochemical, luminescence; Sentrin-specific protease 8 (Homo sapiens), Q96LD8; purified SENP8, Z-RLRGG-aminoluciferin cleavage; inhibition, % at 10 µM; 330,000 compounds, 1.2% hits; in the data active = inhibition above about 50%
# HSP90 refold inh – HSP90 inhibitors, primary screen, cell lysate, luminescence | inhibition, % at 5.6 µM | Heat shock protein HSP 90 (rabbit reticulocyte lysate; luciferase refolding) | 290,000 compounds, 0.91% hits | Rabbit reticulocyte lysate, luciferase refolding luminescence, 3 h;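 active = inhibition above the screen-wide mean plus 3 SD, computed separately per campaign, cut at about 16% in these data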;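 note: 0% = DMSO wells and 100% = 60 µM geldanamycin wells; inhibitors lower the luminescence because luciferase stays unfolded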
# SENP7 inh – SENP7 protease inhibitors, primary screen, biochemical, luminescence, uHTS. Sentrin-specific protease 7 (Homo sapiens), Q9BQF6. recombinant SENP7, Z-RLRGG-aminoluciferin luminescence, 40 min. inhibition, % at 5 µM. 330,000 compounds, 1.5% hits. AID 434973, 2010;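 active = inhibition above about 50% at the single test dose, limit read from the data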;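 note: plate controls were DMSO with enzyme for no effect and no enzyme buffer wells for full effect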
# SENP6 inh – SENP6 protease inhibitors, primary screen, biochemical, luminescence, uHTS; 330,000 compounds, 1.8% hits; Recombinant SENP6 catalytic domain, aminoluciferin luminescence; inhibition, % at 10 µM;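 active = inhibition above about 50% at the single tested dose, limit read from the data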;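 note: plate controls were DMSO wells with enzyme for no effect and DMSO wells lacking enzyme for full effect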
# Target sequence (Q9GZR1 628-1112 limits assumed): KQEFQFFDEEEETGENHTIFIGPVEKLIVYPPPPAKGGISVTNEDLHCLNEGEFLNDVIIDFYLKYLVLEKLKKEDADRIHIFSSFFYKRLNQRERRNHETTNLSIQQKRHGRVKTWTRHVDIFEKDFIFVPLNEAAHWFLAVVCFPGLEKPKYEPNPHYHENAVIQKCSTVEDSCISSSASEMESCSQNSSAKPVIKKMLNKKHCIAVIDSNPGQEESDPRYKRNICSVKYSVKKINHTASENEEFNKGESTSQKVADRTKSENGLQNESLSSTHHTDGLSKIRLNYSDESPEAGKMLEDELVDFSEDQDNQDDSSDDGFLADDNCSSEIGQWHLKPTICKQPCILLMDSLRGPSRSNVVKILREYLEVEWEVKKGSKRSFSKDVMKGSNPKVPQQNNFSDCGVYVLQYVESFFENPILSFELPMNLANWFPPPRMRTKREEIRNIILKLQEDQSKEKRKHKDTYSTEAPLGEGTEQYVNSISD
# SENP8 conf – SENP8 protease inhibitors, retest, confirmation, biochemical, luminescence, single concentration; shares compounds with SENP7 inh; Recombinant SENP8, Z-RLRGG-aminoluciferin luminescence, 60 min; inhibition, % at 12.5 µM; 6,200 compounds, 40% hits; AID 488912, 2010;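 active = mean inhibition across replicates above about 50%, limit read from the data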
# SENP6 confirm – SENP6 protease inhibitors, confirmation, biochemical, luminescence, single concentration. shares compounds with SENP7 inh. recombinant SENP6, Z-RLRGG-aminoluciferin luminescence. inhibition, % at 12.5 µM. 6,200 compounds, 58% hits. AID 488915, 2010
# SENP7 conf – SENP7 protease inhibitors, retest, confirmation, biochemical, luminescence, single concentration | shares compounds with SENP7 inh | recombinant SENP7, Z-RLRGG-aminoluciferin luminescence, 40 min | inhibition, % at 12.5 µM | 6,200 compounds, 69% hits
# Casp3 SENP sel – caspase-3 protease inhibitors, confirmation, selectivity assay for SENP inhibitor project, biochemical, single concentration; shares compounds with SENP7 inh; purified caspase-3, Z-DEVD-aminoluciferin luminescence, 60 min; inhibition, % at 12.5 µM; 6,200 compounds, 60% hits;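 active = mean inhibition above about 50%, limit read from the data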;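 note: plate controls were enzyme with DMSO for no effect and wells without caspase-3 for full effect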
# SENP luc ctr – interferes with luciferase luminescence in SENP counter-screen; shares compounds with SENP7 inh; Pre-incubated SENP8/Z-RLRGG-aminoluciferin, luciferase luminescence interference; inhibition, % at 12.5 µM; 6,200 compounds, 39% hits; AID 488919;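 active = mean inhibition above about 50% when retested at one dose, limit read from the data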;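 note: plate controls were DMSO wells with completed reaction for no effect and substrate without enzyme for full effect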
# Active calls of the source: *; . = no result shown.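 Rule for the calls, unless noted: active = mean inhibition above about 50% in the one-dose retest (limit read from the data); inactive = the rest.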
SMILES,SENP8 block-1,SENP8 block-2,HSP90 refold inh,SENP7 inh,SENP6 inh,SENP8 conf,SENP6 confirm,SENP7 conf,Casp3 SENP sel,SENP luc ctr
CCOC(=O)Nc1cccc(NC(=O)c2cc(OC)cc(OC)c2)c1,1,42,-2,71*,64*,74*,70*,88*,76*,74*
CC(=O)c1sc(NC(=O)c2ccccc2)nc1-c1ccccc1,0,63*,0,61*,75*,19,71*,88*,51*,54*
Cn1c(CNc2ccc(F)cc2)nc2ccccc21,20,58*,-4,78*,80*,72*,72*,92*,87*,75*
CCN(CC(=O)Nc1c(F)cccc1F)C(=O)CCCOc1ccccc1,3,.,.,.,.,.,.,.,.,.
O=Cc1cc(N=Nc2ccc(S(=O)(=O)O)cc2)ccc1O,12,-11,.,-25,-8,.,.,.,.,.
O=C(Nc1ccccc1)Nc1ccc(Oc2cccnc2)nc1,8,-7,8,-7,-19,.,.,.,.,.
Cn1c(/C=C/c2ccccc2[N+](=O)[O-])nc2ccccc2c1=O,8,-4,0,-2,-10,.,.,.,.,.
COc1cccc(NC(=O)n2ncc3c(C)cccc32)c1,20,95*,35*,100*,99*,100*,101*,103*,99*,98*
CC(C)C1Oc2ccccc2C(=O)N(CC(=O)c2ccc3c(c2)OCCO3)C1=O (stereo not given),4,-20,6,56*,16,2,6,13,26,-4
Clc1ccccc1N=C1NN=C(c2cccs2)CS1,-6,77*,-5,74*,68*,85*,86*,97*,69*,77*
O=C(Nc1cccc(F)c1)Nc1ccc2c(c1)CCC2,8,-33,-5,72*,63*,-13,-29,78*,29,18
CCOc1ccccc1-n1nnnc1SCC(=O)NCC1(N2CCOCC2)CCCCC1,18,-11,.,-3,-4,.,.,.,.,.
Oc1nc(Nc2ccccc2)sc1/C=C1\C=Nc2ccccc21,-33,34,5,51*,64*,13,34,55*,15,5
COc1ccc(-n2c(C)cc(C(=O)Cn3nnc4ccccc4c3=O)c2C)cc1,-3,-5,-3,1,-10,.,.,.,.,.
CCOC(=O)CSc1ncnc2c1cnn2-c1ccc(C)cc1,-26,34,-2,18,12,.,.,.,.,.
COc1ccccc1N=c1oc2cc(O)ccc2cc1C(N)=O,-285,50,8,0,91*,99*,100*,101*,99*,92*
Cc1ccc(Cn2ccnc2C(=O)Nc2ccccc2)cc1,4,51*,2,73*,79*,4,0,47,9,22
COc1ccc(C(=O)NC2CCN(C(=S)NCc3ccco3)CC2)cc1,13,-3,0,60*,-11,-1,4,11,6,1
O=C(N/N=C/c1ccc(N2CCOCC2)cc1)c1cccs1,-376,63*,5,76*,74*,67*,69*,92*,90*,70*
O=[N+]([O-])c1ccccc1N/N=C/c1ccc2c(c1)OCO2,26,82*,1,96*,34,14,16,14,25,4
CC1(C)Cc2c(C#N)c(N)n(-c3ccccc3)c(=S)c2CO1,-136,11,-4,10,4,.,.,.,.,.
Cc1cc(C2=NNC(=NC3CC3)SC2)c(C)n1-c1c(C)n(C)n(-c2ccccc2)c1=O,6,-9,1,-8,0,.,.,.,.,.
Cc1ccc(CN2C(=O)CCC2C(=O)N2CCN(c3ccccc3)CC2)cc1 (stereo not given),30,-8,1,-4,-25,.,.,.,.,.
COc1cccc(NC(=O)CN(C)C(=O)c2ccc(S(=O)(=O)Nc3ccccc3C)cc2)c1,8,4,.,3,5,.,.,.,.,.
CCn1nccc1C(=O)Nc1ccc(Cl)cn1,31,35,-4,63*,74*,34,37,80*,40,64*
SMILES,SENP8 block-1,SENP8 block-2,HSP90 refold inh,SENP7 inh,SENP6 inh,SENP8 conf,SENP6 confirm,SENP7 conf,Casp3 SENP sel,SENP luc ctr
COc1cc(OC)c(OC)cc1/C=N/NC(=S)NCC1CCCO1 (stereo not given),-241,3,5,7,4,.,.,.,.,.
O=C(NN/C(=N/S(=O)(=O)c1ccc(Cl)cc1)c1ccccc1)c1cccc(Cl)c1,20,71*,0,85*,86*,51*,64*,87*,63*,38
O=C(NCc1ccco1)c1cc(-c2ccc3c(c2)OCO3)on1,-24,-6,-4,53*,-14,-1,-6,22,19,-2
CCCCSc1nnc(-c2ccc(C)cc2)c2ccccc12,9,.,5,.,.,.,.,.,.,.
c1cnc2ccc(-c3ccc4ncccc4c3)cc2c1,-112,55*,-1,32,77*,72*,71*,87*,65*,76*
CCCC(=O)Nc1ccc(C2C(=O)c3ccccc3C2=O)cc1,4,56*,7,-4,75*,38,80*,94*,93*,80*
C/C(=C\C(=O)c1ccc(C)cc1)Nc1ccc(N2CCOCC2)cc1,.,.,1,.,.,.,.,.,.,.
O=S1(=O)C[C@@H](O)[C@@H](Nc2ccccc2)C1,23,3,2,7,-1,.,.,.,.,.
CCNc1nc(NCC)nc(N(C)/N=C/c2ccco2)n1,14,-3,1,-1,-12,.,.,.,.,.
CCCOc1cccn2c(N(C)C(=O)c3ccccc3F)c(CC)nc12,12,.,.,.,.,.,.,.,.,.
COC(=O)c1cc(S(=O)(=O)N2CCN(c3ccc(F)cc3)CC2)c[nH]1,7,-6,3,6,-5,.,.,.,.,.
CC1=NN(c2ccccc2)C(=O)C1N=Nc1cccc(O)c1 (stereo not given),27,4,3,-4,5,.,.,.,.,.
CCOC(=O)Cc1csc(N/N=C\c2ccccc2OC)n1,-188,26,1,45,68*,58*,54*,79*,42,55*
